Screens: PubChem BioAssay, National Center for Advancing Translational Sciences (NCATS)
Shown are actives, neighbours in structure and some others; about 1.2% of the full set was active somewhere.
RXFP1 agonist: qHTS Assay for Agonists of the Relaxin Receptor RXFP1. AID 2676, 2010. Potency, µM (titrated, usually from 57.5 µM), usual class: activators. HEK293T-RXFP1 cAMP TR-FRET, 30 min; response scale: percent of porcine relaxin response, buffer zero. Relaxin receptor 1 (Homo sapiens), Q9HBX9. hit rate 0.3% among 370,000; active means well fitted activation curve with a large enough effect; inconclusive means small, poorly fitted or top-dose-only effect; further: nearly all actives have a fitted effect of over 60% in size
Target sequence (Q9HBX9 whole entry, looked up): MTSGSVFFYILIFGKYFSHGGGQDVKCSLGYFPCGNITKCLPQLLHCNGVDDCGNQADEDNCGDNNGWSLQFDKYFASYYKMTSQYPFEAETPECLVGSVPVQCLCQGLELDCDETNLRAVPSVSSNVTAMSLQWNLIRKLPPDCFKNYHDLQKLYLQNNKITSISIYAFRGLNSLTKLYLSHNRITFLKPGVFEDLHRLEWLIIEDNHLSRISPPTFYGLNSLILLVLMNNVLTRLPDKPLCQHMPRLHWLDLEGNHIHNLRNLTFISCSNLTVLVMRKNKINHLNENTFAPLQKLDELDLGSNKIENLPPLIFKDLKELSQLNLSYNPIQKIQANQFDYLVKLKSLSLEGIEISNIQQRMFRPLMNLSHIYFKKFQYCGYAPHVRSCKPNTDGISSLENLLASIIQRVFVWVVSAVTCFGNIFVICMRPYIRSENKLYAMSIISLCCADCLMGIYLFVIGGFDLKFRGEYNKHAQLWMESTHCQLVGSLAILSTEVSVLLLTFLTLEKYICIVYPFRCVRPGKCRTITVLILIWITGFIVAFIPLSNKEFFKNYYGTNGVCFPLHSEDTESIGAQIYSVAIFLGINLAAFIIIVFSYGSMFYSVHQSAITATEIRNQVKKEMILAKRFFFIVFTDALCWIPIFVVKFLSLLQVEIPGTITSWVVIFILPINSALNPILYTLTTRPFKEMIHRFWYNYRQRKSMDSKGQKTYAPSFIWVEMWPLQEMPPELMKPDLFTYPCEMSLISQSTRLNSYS
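Agonist response is measured as cAMP accumulation in an RXFP1-transfected HEK293T line under PDE4 inhibition. Values are scaled between buffer-only and 29 nM porcine relaxin, and EC50s come from standard Hill equation fits.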
gsp ag: qHTS for Agonist of gsp, the Etiologic Mutation Responsible for Fibrous Dysplasia/McCune-Albright Syndrome: qHTS; Potency, µM (titrated, usually from 76.9 µM), most hits filed as activators; AID 624287, 2012; hit rate 0.13% among 340,000; gsp mutant cells, cAMP HTRF, 30 min; active means well fitted activation curve with a large enough effect; inconclusive means small, poorly fitted or top-dose-only effect, or another doubt; inactive means no such curve, though single readings can be large or run the other way; cell line not stated here;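 further: phosphodiesterase inhibitor Ro 20-1724 added with compounds to block cAMP breakdown; nearly all actives have a fitted effect of over 60% in size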
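Cells stably selected in G418 were plated at 2000/well, grown 16-24 hr, then given compounds in DMSO with the PDE inhibitor […] (300 uM solution added) for 30 min at 37C; cAMP was read by HTRF.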
gsp antagonist: qHTS for Antagonists of gsp, the Etiologic Mutation Responsible for Fibrous Dysplasia/McCune-Albright Syndrome: qHTS. gsp-mutant cells, cAMP HTRF, 30 min. Potency, µM (series often up to 76.9 µM), most hits filed as inhibitors. AID 624288, 2012. hit rate 0.4% among 340,000; calls by dose curve; cell line not stated here;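 further: intracellular cAMP measured with PDE inhibitor Ro 20-1724 present during compound exposure; nearly all actives have a fitted effect of over 65% in size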
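HTRF cAMP read-out (cAMP-d2 plus anti-cAMP antibody-K in lysis buffer, 30 min RT). Before lysis, cells are exposed to compounds with […] for 30 min at 37C in DPBS containing Ca/Mg, BSA and Tween 20.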
RXFP1 antagonist: qHTS Assay for Antagonists of the Relaxin Receptor RXFP1; HEK293-RXFP1, relaxin-stimulated cAMP HTRF, 30 min; active compounds read low; hit rate 0.59% among 350,000; activity change, negative = inhibition, % at 57.5 µM; Relaxin receptor 1 (Homo sapiens), Q9HBX9;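 active means activity change of -60% or lower, but not beyond a set lower limit; inconclusive means change between -60% and -40%, or beyond the set limit; inactive means change above -40%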
Akt phos inh: HTS Assay for Inhibitors of Akt Phophorylation: Primary Screen; Neuro2A IGF-stimulated pAkt S473 HTRF, 20 min; active compounds read low; activity change, % for hits at 50 µM; hit rate 0.32% among 360,000; AID 651550, 2012; in the data active means activity change below about -80%; inconclusive means mostly about -51% to -80%
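Neuro2A cells in DMEM with 0.5% FBS, overnight at 37 deg C, given compound at single 50 µM final, then IGF (6 nM final) for 20 min at 37 deg C. Lysed; phospho-Akt Ser473 by HTRF after 24 h, 665/615 ratio.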
Hits are given with their value; - = inactive; ? = inconclusive; . = no result given; [ ] = dose if it differs, or a comment.

SMILES	RXFP1 agonist	gsp ag	gsp antagonist	RXFP1 antagonist	Akt phos inh
CCN(C(=O)Cn1nnc2sc3c(c2c1=O)CCC(C(C)(C)C)C3)c1cccc(C)c1 (configuration not stated)	-	.	.	-	.
CCOC(=O)c1c(-c2ccccc2Cl)csc1NC(=O)CSc1nc(C)cc(=O)[nH]1	-	-	?	-80	-
CCOC(=O)Cc1nnc2c(Nc3ccc(Cl)cc3)nc3nonc3n12	-	-	35.5µM	-	-
CC(=O)Nc1ccc(N=C(C2=C(O)c3ccccc3C2=O)c2ccccc2)cc1	-	-	35µM	-	-
CCOC(=O)c1nnn(-c2nonc2N)c1CN1CCCC1	-	-	50.1µM	-	-
Cc1ccc(CCNC(=O)c2c[nH]c3ccc(S(=O)(=O)Nc4cccc(C(F)(F)F)c4)cc3c2=O)cc1	-	.	.	-	.
Cc1cc(C)cc(NC(=O)N2CCC(CN3CCc4ccccc4C3)CC2)c1	-	.	.	-	.
CCOC(=O)C1CCN(C(=O)c2sc3ncn(CC(=O)N4CCCCC4)c(=O)c3c2C)CC1	.	16µM	.	-	-
Cc1ccc2c(=O)cc(C(=O)Nc3sc4c(c3C(=O)NCC3CCCO3)CCCC4)oc2c1C (configuration not stated)	-	.	.	-	.
CC1=C(C(=O)N2CCN(c3cccc(Cl)c3)CC2)C2(CCCCC2)OC1=O	-	.	.	.	.
COc1ccc(-n2nc(C(=O)NCC(=O)NCCCN3CCOCC3)c3ccccc3c2=O)cc1Cl	?	-[15.4 µM]	-	-	-
COc1ccc(/C=C2\SC(=O)N(CCC(=O)Nc3ccccc3)C2=O)cc1OC	-	?	?	-	-
COc1ccc(CN2COc3ccc4c(oc(=O)c5ccccc54)c3C2)cc1OC	?	.	.	-	.
Cc1cc2nc(-c3ccc(SCC(=O)N4CCOCC4)nc3)[nH]c2cc1C	-	-	-	-	-
Cc1cc(C)n(C(=O)CNC(=O)c2ccc(C(C)(C)C)cc2)n1	-	-	-	-116	-
O=C(/C=C\c1ccco1)NC(=S)Nc1ccccc1O	-	-	-	-	-
COc1ccc(N(C(=O)c2ccco2)S(=O)(=O)c2cccs2)cc1	-	-	-	-	-113%
C=C1C(=O)c2sccc2C(c2ccc(OC)c(OC)c2)C1COC(C)=O (configuration not stated)	.	-	-	-103.5	-
CCN1CCCC1CN (configuration not stated)	.	.	.	-	.
COc1ccc(Nc2ncc3c(n2)CCN(Cc2cccc(F)c2F)C3)c(OC)c1	-	.	.	-	.
CC(C(=O)N1CCN(Cc2ccc3c(c2)OCO3)CC1)c1ccc([N+](=O)[O-])cc1 (configuration not stated)	-	-[15.4 µM]	11µM	-	-
CCC(=O)N1CCc2cc(Br)cc(S(=O)(=O)CC(=O)OC)c21	-	-	-[15.4 µM]	-	-107%
CN(C)c1ccc(-n2cccc2/C=C/[N+](=O)[O-])cc1	-	-[15.4 µM]	-	-82.8	-
O=C(O)c1c(O)c(-c2ccccc2)nc2ccccc12	.	.	.	-	.
CN(C(=O)CSc1nc2scc(-c3ccccc3)c2c(=O)[nH]1)c1ccccc1	.	-	?	-64	-
SMILES	RXFP1 agonist	gsp ag	gsp antagonist	RXFP1 antagonist	Akt phos inh
Cc1cc(NC(=O)COC(=O)CCNS(=O)(=O)c2c(Cl)cccc2Cl)no1	-	-[15.4 µM]	-	-69.5	-
Cc1sc(N/N=C/c2ccco2)nc1-c1ccccc1	-	-	-	-89	-
COc1ccc(-c2csc(NC(=O)CSc3n[nH]c(C)n3)n2)cc1	-	-	35µM	-	-
Cc1cc(C)c(S(=O)(=O)NCc2csc(-c3ccccc3)n2)c(C)c1	-	.	.	-	.
COC(=O)c1ccc(COc2ccccc2OC)o1	-	?	-	-	-
Cc1nc2ccn(Cc3ccco3)c(=O)c2cc1C(=O)NCc1ccc(F)cc1	-	.	.	-	.
CCN(CC(=O)Nc1ccccc1OC)C(=O)/C=C/c1cccs1	-	-[15.4 µM]	-	-69	-
O=C(C/C=N/OCc1ccc(F)cc1Cl)c1cnc(-c2ccccc2)s1	-	-	-	-	-97%
O=C(O)c1cc(-c2cccs2)nc2ccc(F)cc12	?	25µM	-	-	-
CCc1nc(N)nc(N)c1-c1ccc(N(C)Cc2ccccc2)c([N+](=O)[O-])c1	.	-	-	-103	-
C[n+]1c2cc(N)ccc2cc2ccc(N)cc21 (tested in a mixture with another compound)	.	.	.	-	.
CCCOc1ccccc1Cn1c(=O)sc2ccccc21	-	.	.	-62	.
CC1=NNC(=O)/C1=C\c1cn(-c2ccccc2)nc1-c1cccs1	-	-	-	?	-
CCc1ccc(OCC(=O)N(Cc2ccco2)Cc2ccco2)cc1	-	.	.	-	.
CCOCCCn1c(=S)[nH]c2cc(C(=O)NCC(OC)OC)ccc2c1=O	-	-	-	-65.8	-
Cc1sc(N(C(=O)CCc2ccccc2)c2ccc(C(=O)O)cc2)nc1-c1ccccc1	-	-	-	-	-
COc1ccc(S(=O)(=O)N2CCN(CC(=O)c3[nH]c(C)c(C(C)=O)c3C)CC2)cc1OC	-	-	?	-	-
O=C(Nc1ccc2nc(SCC(=O)N3CCCC3)sc2c1)c1cccc(Br)c1	-	.	.	-	.
COc1ccc(/C=N\NC(=O)c2ccccc2Cl)cc1COc1c(F)c(F)c(F)c(F)c1F	-	-[15.4 µM]	-	-	-
CC(C)(C)c1ccc(C(=O)Nc2nc3nc(-c4ccccc4)cc(=O)n3[nH]2)cc1	-	.	.	-	.
COc1cccc(CN2CC(C(=O)NCc3cccc(N4CCCC4)c3)CCC2=O)c1 (configuration not stated)	-	-	3.2µM	-	-
COc1ccc(-n2nc(C(=O)NCC(=O)NCCCN3CCOCC3)c3ccccc3c2=O)cc1OC	14µM	-[15.4 µM]	-	-	-
Cc1cc(Cl)ccc1OC(C)C(=O)Nc1ccc(S(=O)(=O)N2CCOCC2)cc1 (configuration not stated)	.	-	-	-	-
CCOc1ccc(NC(=O)C(=O)NCC(c2cccnc2)N2CCc3ccccc32)cc1 (configuration not stated)	-	.	.	-64	.
Cc1ccc(/C=C/c2onc(C)c2S(=O)(=O)N2CCC(C(=O)NCc3ccc(OC(C)C)cc3)CC2)cc1	-	.	.	-	.
SMILES	RXFP1 agonist	gsp ag	gsp antagonist	RXFP1 antagonist	Akt phos inh
O=C1CSc2ccc(C(=O)Nc3cccc(S(=O)(=O)Nc4ccc(Br)cc4)c3)cc2N1	-	-	39.8µM	-	-
O=C(O)c1ccc(CNCc2ccc(Cl)cc2)s1	-	.	.	.	.
CCOc1cc(/C=C/C(=O)O)ccc1OCCOc1ccc(F)cc1	-	-[15.4 µM]	?	-	-
CC(=O)Nc1ccc(SCC(=O)N(CCC#N)c2cc(C)cc(C)c2)cc1	-	-	-	-	-110%
COC(=O)CCN(C)CCC(=O)OC	-	-	50µM	-	-
COc1cc(C2C(C(=O)c3ccc(C)o3)=C(O)C(=O)N2CCN2CCOCC2)ccc1OCCC(C)C (configuration not stated)	16µM	-[15.4 µM]	-	-	-
CCSc1nnc(NC(=O)C(C)(C(F)(F)F)C(F)(F)F)s1	-	-	22µM	-	-
